The campaign covered roughly 320,000 compounds. About 7,600 (2.4%) were called active. Roughly 3% stayed inconclusive and do not appear here. Calls come from the whole dose curve; as a rule, active = well fitted activation curve with a large enough effect; inconclusive = small, poorly fitted or top-dose-only effect; inactive = no such curve, though single readings can be large or run the other way. The sample as a whole holds a higher share of actives than the screen did.
Experiment: qHTS Assay for NPC1 Promoter Activators; note: nearly all actives have a fitted effect of over 60% in size;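 for activation: reporter is driven by a mutant NPC1 promoter; % of control where 0% means no effect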
Conditions: Huh7 NPC1 promoter luciferase reporter, 24 h; series mostly up to 9.22 µM; activation: at the top concentration
Procedure, shortened: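 Compounds in DMSO were transferred onto Huh7 NPC1-luciferase reporter cells pre-incubated 2 h; after 24 h at 37 °C, Amplite reagent was dispensed and luminescence recorded 10 min later.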
In the case of `Cc1cccc(NC(=O)CN2CCN(CC(=O)NCC3(N4CCCCC4)CCCCC3)CC2)c1C`, the “activation” value is reported as 0.584% (inactive). For `NC(=O)c1c(NC(=O)c2ccccc2)sc2c1CCCC2`, the Potency was 3.98 µM (active). For `Cc1ccc(-c2nc3ccccc3[nH]2)cc1N`, the Potency was 1.58 µM (active). With `O=C(Nc1cccc(S(=O)(=O)N2CCCCC2)c1)c1ccc2c(c1)OCO2` the “activation” value was -3.47% (inactive). With `COC(=O)CSc1nc2ccccc2c(=O)n1Cc1ccccc1` the “activation” value was 3.25% (inactive). For `Cc1ccccc1OCC(=O)Nc1ccc(S(=O)(=O)N2CCOCC2)cc1`, the “activation” value was -4.62% (inactive). For `O=C(Nc1ccc(O)cc1)c1ccc(NC(=O)c2ccco2)cc1`, the “activation” value was 23.2% (inactive). With `OCCN1CCN(C(=S)c2ccc(-c3ccccc3)cc2)CC1` the “activation” value was -28% (inactive). For `Cc1ccc(-c2csc(NC3OC(=O)c4ccccc43)n2)cc1` (centres undefined), the “activation” value was -12.3% (inactive). In the case of `CCCCCC(=O)Nc1ccc(-c2cn3cccnc3n2)cc1`, the “activation” value is reported as 17.5% (inactive). With `O=[N+]([O-])c1ccc2nc(-c3ccccn3)[nH]c2c1` the Potency was 1.58 µM (active). With `COc1ccc(-c2nnc3ccc(SCc4ccccc4)nn23)cc1` the “activation” value was 2.4% (inactive). For `CC(=O)c1c(C)[nH]c(C(=O)OCC(=O)Nc2c(C)cccc2C)c1C`, the “activation” value was -10.2% (inactive). In the case of `O=C(NCC1CCC(C(=O)O)CC1)OCc1ccccc1` (centres undefined), the “activation” value is reported as 2.31% (inactive). In the case of `Cc1ccc(S(=O)(=O)NCCNC(C)c2ccc(Br)cc2)cc1` (centres undefined), the “activation” value is reported as -5.06% (inactive). For `Cc1ccc(OCC(=O)Nc2ccccc2C(=O)NC2CC2)cc1`, the “activation” value was 0.788% (inactive). In the case of `C=CCNC(=O)c1ccc(C)c(Br)c1`, the “activation” value is reported as -3.13% (inactive). For `COc1cccc(CNC(=O)CN2C(=O)NC(Cc3ccccc3)(c3ccccc3)C2=O)c1` (centres undefined), the “activation” value was -5.69% (inactive). With `Cc1occc1-c1nnc(SCC(=O)NC2(C#N)CCCC2)n1C` the “activation” value was -2.37% (inactive). In the case of `Cc1cc(CO)nn1-c1ccc([N+](=O)[O-])cc1`, the “activation” value is reported as -0.734% (inactive). For `COCCn1c(C)cc(C2=NNC(=Nc3ccc(F)cc3)SC2)c1C`, the Potency was 2.51 µM (active). For `CC(=O)Nc1ccc(S(=O)(=O)Nc2cccc(NC(=O)C(C)(C)C)c2)cc1`, the “activation” value was -2.66% (inactive). In the case of `O=C(Nc1ncc([N+](=O)[O-])s1)C1COc2ccccc2O1` (centres undefined), the Potency is reported as 3.55 µM (active). In the case of `CC(=O)c1ccc(S(=O)(=O)N2CCC(Oc3ccc(-n4cnnn4)cc3)CC2)cc1`, the “activation” value is reported as -3.83% (inactive). In the case of `O=C(O)c1ccc2c(c1)C(=O)N(c1ccc(/C=C/C(=O)c3ccccc3)cc1)C2=O`, the “activation” value is reported as 4.16% (inactive). With `Cc1ccc(-c2nc3c(cnn3-c3ccccc3)c(=O)o2)cc1` the “activation” value was -2.25% (inactive). In the case of `COc1ccc(OCc2cccc(C(=O)N3CCCC3)c2)cc1`, the Potency is reported as 0.447 µM (active). With `CN(CC(=O)NC(=O)Nc1ccccc1F)Cc1ccccc1` the “activation” value was 12% (inactive). In the case of `Cc1ccc(-c2csc(-c3cc(C)on3)n2)cc1`, the “activation” value is reported as 24% (inactive). In the case of `COc1cc(OC)cc(-c2nnc(N(C)C(=O)c3ccncc3)s2)c1`, the “activation” value is reported as -5% (inactive). In the case of `CCOc1ccc(C(O)Cc2nc3ccccc3n2C)cc1` (centres undefined), the “activation” value is reported as 27.8% (inactive). In the case of `COc1ccccc1CC(=O)Nc1ccc(F)cc1F`, the “activation” value is reported as 1.66% (inactive). With `O=C(Nc1ccc([N+](=O)[O-])cc1)OCCc1ccccn1` the Potency was 3.55 µM (active). With `CN1CCN(c2ccc(NC(=O)c3cc(Cl)c4c(c3)OCCO4)cc2)CC1` the “activation” value was 9.41% (inactive). With `Cc1ccc(Nc2nnc(SC(C)C(=O)NC3CC3)s2)cc1` (centres undefined) the “activation” value was -0.133% (inactive). In the case of `COc1ccc(C2=NN(C(=O)CSc3nnnn3C)C(c3ccco3)C2)cc1` (centres undefined), the “activation” value is reported as 1.31% (inactive). With `O=C(CN1CCc2cc3c(cc2C1)OCCCO3)Nc1ccccc1` the “activation” value was 0.0775% (inactive). With `O=C1C=C(c2ccnc3cc(Cl)ccc23)C[C@@H](c2ccc3c(c2)OCO3)C1` the “activation” value was -13.5% (inactive). With `COC(=O)c1ccc(N2CCOCC2)c(NC(=O)c2ccc3c(c2)OCCO3)c1` the “activation” value was -0.91% (inactive). With `Cc1ccc(F)cc1NC(=O)c1ccc2c(c1)OCO2` the “activation” value was 10.7% (inactive). For `CCN(c1cccc(C)c1)S(=O)(=O)c1ccc(-c2coc(C)n2)cc1`, the “activation” value was -3.28% (inactive). In the case of `Cn1c(N)c(C(=O)COC(=O)/C=C/c2cccc(C(F)(F)F)c2)c(=O)n(C)c1=O`, the “activation” value is reported as 0.0298% (inactive). With `Cc1ccc(SCC(=O)c2cc(C)c(OC(=S)N(C)C)c(C)c2)cc1` the Potency was 2.51 µM (active). In the case of `CS(=O)(=O)n1nc(-c2ccccc2)nc1NCc1ccco1`, the “activation” value is reported as 0.536% (inactive). In the case of `NC(=O)C1CCN(C(=O)c2ccc(F)c(S(=O)(=O)N3CCOCC3)c2)CC1`, the “activation” value is reported as -5.94% (inactive). In the case of `Cc1ccc(-n2c(C)cc(C(=O)CN3C(=O)C(=O)N(C4CCCC4)C3=O)c2C)cc1`, the “activation” value is reported as 1.5% (inactive). For `O=C(CCNC(=O)c1ccc(Br)cc1)NCC(c1ccco1)N1CCCCC1` (centres undefined), the “activation” value was -0.553% (inactive). With `O=C(Nc1ccc(Cl)cc1)Nc1nnc(/C=C/c2ccccc2)s1` the “activation” value was 4.26% (inactive). In the case of `Cc1ccc(CNC(=O)c2cc(-c3ccccc3C)n(CC3CC(c4cccc([N+](=O)[O-])c4)=NO3)n2)cc1` (centres undefined), the “activation” value is reported as 0.216% (inactive). In the case of `O=C(CCNC(=O)c1ccccc1)Nc1nc2ccccc2s1`, the “activation” value is reported as 22% (inactive). With `O=C(OCC(=O)N1CCCC1)c1ccc(Cl)nc1` the “activation” value was -2.27% (inactive). In the case of `CN(c1ccccc1)S(=O)(=O)c1cccc(NC(=O)Cc2ccc(Cl)cc2)c1`, the “activation” value is reported as -2.82% (inactive). With `CCCc1nnc(NC(=O)c2cc(OC)cc(OC)c2)s1` the “activation” value was -11.7% (inactive). In the case of `CCS(=O)(=O)Nc1ccc(C(=O)NCCSc2ccccc2)cc1`, the “activation” value is reported as 29.6% (inactive). In the case of `Cc1cc(OCc2cc(C(=O)NCc3cc(C(C)C)no3)no2)cc(C)c1Cl`, the Potency is reported as 1.41 µM (active). In the case of `C=C1CCC(N(O)c2cc(C)on2)C(=C)CCC2C1CC2(C)C` (centres undefined), the “activation” value is reported as -0.705% (inactive). With `CS(=O)(=O)Nc1ccccc1C(=O)OCC(=O)NC1CC1` the “activation” value was 6.22% (inactive). With `O=C(Nc1ccccc1N1CCN(C(=O)c2ccccc2)CC1)c1ccc2c(c1)OCO2` the “activation” value was -4.02% (inactive). With `CCN(CC)C(=O)c1sc2nc(-c3ccccc3)ccc2c1N` the Potency was 1.58 µM (active). With `COc1ccc(-c2csc(Cc3nc(O)cs3)n2)cc1` the Potency was 3.55 µM (active). For `CCc1nnc(NC(=O)c2cc(S(=O)(=O)N3CCCCC3)ccc2C)s1`, the “activation” value was -2.65% (inactive). In the case of `O=c1c(Cl)c(NC2CC2)cnn1-c1ccccc1`, the “activation” value is reported as 18.8% (inactive). With `CCN(CC)CCN1C(=O)C(=O)/C(=C(/O)c2cnn(-c3ccccc3)c2C)C1c1cccs1` (centres undefined) the Potency was 3.98 µM (active). For `COc1ccc2nc(NC(=O)NC3CCCCC3)sc2c1`, the Potency was 3.16 µM (active). In the case of `S=C(c1ccccc1)N1CCCC1`, the “activation” value is reported as 2% (inactive). In the case of `COc1ccc(-c2csc(Nc3ccccn3)n2)cc1`, the Potency is reported as 0.631 µM (active). In the case of `Cc1ccccc1OCC(=O)Nc1ccc2c(c1)ncn2C`, the Potency is reported as 6.31 µM (active). In the case of `O=C(Nc1cccc(NC(=O)c2ccco2)c1)c1cnccn1`, the “activation” value is reported as 2.89% (inactive). For `C[C@@H](NC(=O)c1nc[nH]c1C(=O)N1CCN(C(=O)OC(C)(C)C)CC1)c1ccccc1`, the “activation” value was -3.87% (inactive).
Potency is the fitted concentration of half-maximal effect.
